ChEMBL document CHEMBL1961873, “Compounds: GSK PKIS; Assays: Nanosyn kinase panel” (2012)

Columns and labels:
[1] = biological target: High affinity nerve growth factor receptor (Homo sapiens) (UniProt P04629); conditions: at 1 µM;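 further: each value is the mean percent inhibition of TRKA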
[2] = biological target: BDNF/NT-3 growth factors receptor (Homo sapiens) (UniProt Q16620); conditions: at 0.1 µM
[3] = biological target: BDNF/NT-3 growth factors receptor (Homo sapiens) (UniProt Q16620); conditions: at 1 µM
[4] = biological target: NT-3 growth factor receptor (Homo sapiens) (UniProt Q16288); conditions: at 0.1 µM
[5] = biological target: NT-3 growth factor receptor (Homo sapiens) (UniProt Q16288); conditions: at 1 µM
[6] = biological target: T1, Tyrosine-protein kinase TXK (Homo sapiens) (UniProt P42681); conditions: at 0.1 µM
T1 sequence (whole entry): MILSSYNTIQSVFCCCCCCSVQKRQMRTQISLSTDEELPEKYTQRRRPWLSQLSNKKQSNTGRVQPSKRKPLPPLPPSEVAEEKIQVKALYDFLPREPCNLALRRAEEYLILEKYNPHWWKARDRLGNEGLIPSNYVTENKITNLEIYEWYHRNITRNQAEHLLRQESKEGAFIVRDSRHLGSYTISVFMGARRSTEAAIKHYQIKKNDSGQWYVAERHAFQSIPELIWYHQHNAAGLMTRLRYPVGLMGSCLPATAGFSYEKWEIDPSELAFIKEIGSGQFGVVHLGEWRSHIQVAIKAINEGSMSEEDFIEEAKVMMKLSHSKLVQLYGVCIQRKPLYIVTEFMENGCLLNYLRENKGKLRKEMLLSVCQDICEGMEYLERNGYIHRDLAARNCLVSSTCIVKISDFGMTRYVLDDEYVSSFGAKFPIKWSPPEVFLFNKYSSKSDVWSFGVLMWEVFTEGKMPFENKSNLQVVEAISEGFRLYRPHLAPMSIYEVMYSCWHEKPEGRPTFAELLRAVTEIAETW

[7] = biological target: T1, Tyrosine-protein kinase TXK (Homo sapiens); conditions: at 1 µM
[8] = biological target: Non-receptor tyrosine-protein kinase TYK2 (Homo sapiens) (UniProt P29597); conditions: at 0.1 µM;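 further: each value is a mean of the inhibition readings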
[9] = biological target: T2, Dual specificity protein kinase TTK (Homo sapiens) (UniProt P33981); conditions: at 1 µM;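 further: reported figures are mean TTK inhibition at 1 µM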
T2 sequence (whole entry): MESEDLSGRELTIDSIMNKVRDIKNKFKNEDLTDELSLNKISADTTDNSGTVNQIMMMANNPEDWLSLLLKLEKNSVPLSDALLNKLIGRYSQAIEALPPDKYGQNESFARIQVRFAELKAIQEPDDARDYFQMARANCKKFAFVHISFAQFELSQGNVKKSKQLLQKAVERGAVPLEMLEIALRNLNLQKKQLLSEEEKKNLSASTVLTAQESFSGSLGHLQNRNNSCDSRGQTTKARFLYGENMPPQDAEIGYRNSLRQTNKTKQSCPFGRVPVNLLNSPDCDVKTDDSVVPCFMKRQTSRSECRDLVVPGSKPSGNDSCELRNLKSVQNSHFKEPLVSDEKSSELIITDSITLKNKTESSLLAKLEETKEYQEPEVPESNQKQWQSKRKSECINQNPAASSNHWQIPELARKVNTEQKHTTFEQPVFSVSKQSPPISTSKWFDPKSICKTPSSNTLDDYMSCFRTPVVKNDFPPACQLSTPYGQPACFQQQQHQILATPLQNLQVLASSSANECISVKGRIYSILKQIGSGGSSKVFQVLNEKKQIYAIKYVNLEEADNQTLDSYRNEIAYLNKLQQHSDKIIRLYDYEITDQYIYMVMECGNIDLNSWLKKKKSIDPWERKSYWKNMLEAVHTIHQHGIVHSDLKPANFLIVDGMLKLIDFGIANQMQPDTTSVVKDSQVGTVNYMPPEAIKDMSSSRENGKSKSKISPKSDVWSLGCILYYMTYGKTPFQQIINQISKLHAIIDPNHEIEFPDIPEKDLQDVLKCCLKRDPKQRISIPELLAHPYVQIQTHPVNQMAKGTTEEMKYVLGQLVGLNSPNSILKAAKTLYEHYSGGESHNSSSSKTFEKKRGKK

[10] = biological target: T3, Aurora kinase A (Homo sapiens) (UniProt O14965); conditions: at 0.1 µM;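 further: each reported value is a mean percent inhibition of Aurora-A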
T3 sequence (whole entry): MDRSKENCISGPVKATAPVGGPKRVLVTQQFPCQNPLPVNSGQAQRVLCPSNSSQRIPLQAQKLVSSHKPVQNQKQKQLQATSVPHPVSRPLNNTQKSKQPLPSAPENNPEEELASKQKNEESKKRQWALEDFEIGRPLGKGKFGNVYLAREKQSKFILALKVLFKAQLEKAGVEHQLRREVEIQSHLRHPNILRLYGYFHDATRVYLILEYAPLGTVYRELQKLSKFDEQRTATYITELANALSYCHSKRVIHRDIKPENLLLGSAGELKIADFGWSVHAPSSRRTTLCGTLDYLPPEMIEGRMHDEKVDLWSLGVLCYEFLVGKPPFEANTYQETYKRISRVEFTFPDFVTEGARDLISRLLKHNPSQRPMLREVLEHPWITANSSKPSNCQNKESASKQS

High affinity nerve growth factor receptor (Homo sapiens), sequence (P04629 33-796 limits assumed): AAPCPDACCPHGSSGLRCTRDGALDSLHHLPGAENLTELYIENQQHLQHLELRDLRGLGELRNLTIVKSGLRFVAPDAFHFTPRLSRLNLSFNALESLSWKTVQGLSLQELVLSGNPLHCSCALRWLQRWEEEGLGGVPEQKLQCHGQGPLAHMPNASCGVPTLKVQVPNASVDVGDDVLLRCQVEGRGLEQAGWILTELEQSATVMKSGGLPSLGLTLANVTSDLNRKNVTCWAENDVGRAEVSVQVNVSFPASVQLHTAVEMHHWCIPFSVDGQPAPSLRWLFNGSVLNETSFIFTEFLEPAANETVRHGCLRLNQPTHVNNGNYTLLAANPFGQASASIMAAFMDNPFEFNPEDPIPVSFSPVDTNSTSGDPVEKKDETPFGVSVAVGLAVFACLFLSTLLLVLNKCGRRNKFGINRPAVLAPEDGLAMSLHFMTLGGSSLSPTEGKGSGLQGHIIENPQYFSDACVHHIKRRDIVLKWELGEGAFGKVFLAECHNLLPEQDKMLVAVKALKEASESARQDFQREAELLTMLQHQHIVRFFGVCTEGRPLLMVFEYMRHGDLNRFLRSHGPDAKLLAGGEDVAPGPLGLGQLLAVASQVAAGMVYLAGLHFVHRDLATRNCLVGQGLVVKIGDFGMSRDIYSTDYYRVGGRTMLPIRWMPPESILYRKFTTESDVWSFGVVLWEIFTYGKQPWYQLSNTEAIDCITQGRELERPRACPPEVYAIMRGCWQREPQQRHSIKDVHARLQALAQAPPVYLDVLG
BDNF/NT-3 growth factors receptor (Homo sapiens), sequence (Q16620 32-822 limits assumed): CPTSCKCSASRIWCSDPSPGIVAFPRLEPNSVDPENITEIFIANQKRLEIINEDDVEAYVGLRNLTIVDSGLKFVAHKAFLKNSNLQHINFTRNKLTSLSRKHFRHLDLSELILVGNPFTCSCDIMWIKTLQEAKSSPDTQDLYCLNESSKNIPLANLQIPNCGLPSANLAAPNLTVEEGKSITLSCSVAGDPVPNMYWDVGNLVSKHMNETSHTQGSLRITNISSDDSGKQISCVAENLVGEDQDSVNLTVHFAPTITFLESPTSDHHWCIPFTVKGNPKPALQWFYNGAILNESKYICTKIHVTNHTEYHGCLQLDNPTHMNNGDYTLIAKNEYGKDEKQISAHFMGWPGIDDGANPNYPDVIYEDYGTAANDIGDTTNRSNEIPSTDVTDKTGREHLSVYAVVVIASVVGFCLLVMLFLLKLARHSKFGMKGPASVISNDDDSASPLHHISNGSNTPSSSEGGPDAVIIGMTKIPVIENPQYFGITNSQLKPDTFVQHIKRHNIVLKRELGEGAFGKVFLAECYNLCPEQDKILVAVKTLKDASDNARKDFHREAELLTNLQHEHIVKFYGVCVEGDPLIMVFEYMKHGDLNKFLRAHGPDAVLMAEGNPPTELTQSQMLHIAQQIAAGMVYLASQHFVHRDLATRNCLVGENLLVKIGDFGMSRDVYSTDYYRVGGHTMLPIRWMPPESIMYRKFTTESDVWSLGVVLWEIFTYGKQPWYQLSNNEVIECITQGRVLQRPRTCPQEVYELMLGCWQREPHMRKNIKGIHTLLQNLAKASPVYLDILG
Non-receptor tyrosine-protein kinase TYK2 (Homo sapiens), sequence (P29597 whole entry): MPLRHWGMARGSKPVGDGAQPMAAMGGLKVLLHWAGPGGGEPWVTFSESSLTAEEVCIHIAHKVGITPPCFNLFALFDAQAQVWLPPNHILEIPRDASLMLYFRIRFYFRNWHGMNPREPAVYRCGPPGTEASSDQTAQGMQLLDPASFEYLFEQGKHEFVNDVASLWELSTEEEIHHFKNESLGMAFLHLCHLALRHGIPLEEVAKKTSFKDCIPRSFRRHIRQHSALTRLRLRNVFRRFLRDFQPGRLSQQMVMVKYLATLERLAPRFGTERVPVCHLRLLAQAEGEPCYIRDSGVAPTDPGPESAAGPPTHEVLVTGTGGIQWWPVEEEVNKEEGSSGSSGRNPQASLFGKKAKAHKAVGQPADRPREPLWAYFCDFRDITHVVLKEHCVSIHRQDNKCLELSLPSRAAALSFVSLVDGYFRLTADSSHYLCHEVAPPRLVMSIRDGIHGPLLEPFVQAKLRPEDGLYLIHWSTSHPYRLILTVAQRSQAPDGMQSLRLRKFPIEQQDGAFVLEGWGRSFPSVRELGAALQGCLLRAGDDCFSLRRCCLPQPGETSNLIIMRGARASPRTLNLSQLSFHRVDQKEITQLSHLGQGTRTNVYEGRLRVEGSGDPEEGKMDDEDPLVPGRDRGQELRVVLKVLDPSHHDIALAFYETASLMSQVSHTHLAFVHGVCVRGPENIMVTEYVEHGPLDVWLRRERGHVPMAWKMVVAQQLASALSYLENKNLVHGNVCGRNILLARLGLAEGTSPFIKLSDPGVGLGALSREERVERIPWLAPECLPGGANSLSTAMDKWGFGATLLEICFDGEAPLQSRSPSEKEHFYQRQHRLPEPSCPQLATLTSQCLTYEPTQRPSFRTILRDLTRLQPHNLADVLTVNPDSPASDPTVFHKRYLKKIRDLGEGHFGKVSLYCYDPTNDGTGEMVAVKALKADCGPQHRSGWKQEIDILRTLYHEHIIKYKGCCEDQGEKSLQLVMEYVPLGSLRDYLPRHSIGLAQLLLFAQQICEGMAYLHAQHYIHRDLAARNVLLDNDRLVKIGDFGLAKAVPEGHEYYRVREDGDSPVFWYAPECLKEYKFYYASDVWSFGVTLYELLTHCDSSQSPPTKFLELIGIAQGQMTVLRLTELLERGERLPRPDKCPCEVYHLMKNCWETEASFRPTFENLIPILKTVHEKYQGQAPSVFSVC
NT-3 growth factor receptor (Homo sapiens), sequence (Q16288 32-839 limits assumed): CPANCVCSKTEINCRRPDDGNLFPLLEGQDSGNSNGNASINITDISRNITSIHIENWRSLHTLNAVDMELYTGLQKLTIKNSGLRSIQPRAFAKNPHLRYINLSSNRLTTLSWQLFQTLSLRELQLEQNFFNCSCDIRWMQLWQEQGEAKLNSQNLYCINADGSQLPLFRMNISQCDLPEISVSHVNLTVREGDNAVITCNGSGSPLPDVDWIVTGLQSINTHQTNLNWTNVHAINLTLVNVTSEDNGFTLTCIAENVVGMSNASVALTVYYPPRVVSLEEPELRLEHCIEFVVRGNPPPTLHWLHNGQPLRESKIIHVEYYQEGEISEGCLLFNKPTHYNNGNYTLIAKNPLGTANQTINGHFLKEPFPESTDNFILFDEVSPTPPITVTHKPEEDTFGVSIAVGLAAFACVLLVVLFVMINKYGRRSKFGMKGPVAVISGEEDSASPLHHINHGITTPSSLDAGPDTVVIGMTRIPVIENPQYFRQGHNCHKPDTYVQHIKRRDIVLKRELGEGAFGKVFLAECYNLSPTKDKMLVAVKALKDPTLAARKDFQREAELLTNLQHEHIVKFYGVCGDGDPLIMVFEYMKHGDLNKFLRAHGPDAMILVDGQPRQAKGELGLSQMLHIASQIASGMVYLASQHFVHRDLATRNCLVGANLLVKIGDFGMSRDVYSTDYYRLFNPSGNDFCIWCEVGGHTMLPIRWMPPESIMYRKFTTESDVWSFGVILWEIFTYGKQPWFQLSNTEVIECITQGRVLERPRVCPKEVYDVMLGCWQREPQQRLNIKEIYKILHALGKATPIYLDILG

CCS(=O)(=O)c1ccc(OC)c(Nc2ncc(-c3ccccc3Cl)o2)c1
inhibition [1]: 5.58%
inhibition [2]: 1.97%
inhibition [3]: 8.35%
inhibition [4]: 3.33%
inhibition [5]: 12.5%
inhibition [6]: 1.52%
inhibition [7]: 10.3%
inhibition [8]: -3.24%
inhibition [9]: 9.34%
inhibition [10]: 1.49%

NS(=O)(=O)c1ccc(N/N=C2\C(=O)Nc3ccc(-c4cnco4)cc32)cc1
inhibition [1]: 36.1%
inhibition [2]: 9.38%
inhibition [3]: 46.4%
inhibition [4]: 13.3%
inhibition [5]: 51.9%
inhibition [6]: -3.23%
inhibition [7]: 0.12%
inhibition [8]: -0.2%
inhibition [9]: 52.8%
inhibition [10]: 1.82%

c1ccc(-c2n[nH]cc2-c2ccnc(-c3ccc(OCCN4CCOCC4)cc3)c2)nc1
inhibition [1]: -0.7%
inhibition [2]: 0.05%
inhibition [3]: 0.41%
inhibition [4]: 1.29%
inhibition [5]: 3.05%
inhibition [6]: 5.88%
inhibition [7]: 6.57%
inhibition [8]: 4.24%
inhibition [9]: 0.86%
inhibition [10]: 0.43%

COc1ccc(-c2ccc3c(NC(=O)C4CC4)n[nH]c3n2)cc1
inhibition [1]: 2.48%
inhibition [2]: 1.11%
inhibition [3]: 5.12%
inhibition [4]: -0.49%
inhibition [5]: 5.04%
inhibition [6]: 2.08%
inhibition [7]: 2.53%
inhibition [8]: 0.27%
inhibition [9]: 8.48%
inhibition [10]: 1.67%

Fc1ccc(-c2ncn(C3CCNCC3)c2-c2ccnc(Oc3ccc(F)c(F)c3)n2)cc1
inhibition [1]: 3.11%
inhibition [2]: 3.23%
inhibition [3]: 3.93%
inhibition [4]: 2.87%
inhibition [5]: 4.23%
inhibition [6]: -5.36%
inhibition [7]: 0.03%
inhibition [8]: -3.58%
inhibition [9]: 14%
inhibition [10]: -0.65%

COc1cc2ncn(-c3cc(OCc4cccs4)c(C(N)=O)s3)c2cc1OC
inhibition [1]: 8.7%
inhibition [2]: 3.23%
inhibition [3]: 16.9%
inhibition [4]: 6.48%
inhibition [5]: 27.2%
inhibition [6]: 0.76%
inhibition [7]: 5.11%
inhibition [8]: -2.34%
inhibition [9]: 7.37%
inhibition [10]: -6.64%

NS(=O)(=O)c1ccc(N/N=C2\C(=O)Nc3ccc(C(=O)NCCCn4ccnc4)cc32)cc1
inhibition [1]: 12%
inhibition [2]: 9.05%
inhibition [3]: 43.2%
inhibition [4]: 9.74%
inhibition [5]: 44.2%
inhibition [6]: 3.46%
inhibition [7]: 4.42%
inhibition [8]: -2.26%
inhibition [9]: 71.3%
inhibition [10]: 5.44%

CN(C)CCCNc1nccc(-c2c(-c3ccc(F)cc3)nn3cc(C(F)(F)F)ccc23)n1
inhibition [1]: 2.77%
inhibition [2]: 4.65%
inhibition [3]: 0.51%
inhibition [4]: 2.89%
inhibition [5]: 2.21%
inhibition [6]: -0.89%
inhibition [7]: 0.21%
inhibition [8]: -7.47%
inhibition [9]: 8.76%
inhibition [10]: -2.9%

COC(=O)Nc1nc2ccc(Sc3ccc(NC(=O)Nc4cc(C(F)(F)F)ccc4F)cc3)cc2[nH]1
inhibition [1]: 83%
inhibition [2]: 15.1%
inhibition [3]: 71.8%
inhibition [4]: 15.5%
inhibition [5]: 69.5%
inhibition [6]: 3.58%
inhibition [7]: 4.98%
inhibition [8]: -0.72%
inhibition [9]: 8.33%
inhibition [10]: 1.16%

CN(c1ccc(NC(=O)Nc2c(Cl)cccc2Cl)cc1)c1ccnc(Nc2cccc(CS(C)(=O)=O)c2)n1
inhibition [1]: 68.7%
inhibition [2]: 30.1%
inhibition [3]: 55.4%
inhibition [4]: 31.7%
inhibition [5]: 88.6%
inhibition [6]: 9.28%
inhibition [7]: 21.1%
inhibition [8]: -2.98%
inhibition [9]: 19.4%
inhibition [10]: 73.9%

O=C1Nc2ccc(I)cc2C1=Cc1cc(Br)c(O)c(Br)c1
inhibition [1]: 7.89%
inhibition [2]: 2.53%
inhibition [3]: 5.74%
inhibition [4]: 1.67%
inhibition [5]: 6.01%
inhibition [6]: 7.46%
inhibition [7]: 6.98%
inhibition [8]: -1.21%
inhibition [9]: 13.3%
inhibition [10]: 3.6%

O=C(NCC1CC1)c1ccc(-c2cccc(C(=O)NC3CC3)c2)cc1
inhibition [1]: 0.79%
inhibition [2]: 0.56%
inhibition [3]: -1.04%
inhibition [4]: 2.02%
inhibition [5]: -1.15%
inhibition [6]: 2.43%
inhibition [7]: 5.31%
inhibition [8]: -2.99%
inhibition [9]: 3.09%
inhibition [10]: 1.42%

Fc1ccc(-c2ncn(C3CCNCC3)c2-c2ccnc(Oc3ccc4c(c3)OCO4)n2)cc1
inhibition [1]: 4.38%
inhibition [2]: 5.44%
inhibition [3]: 5.76%
inhibition [4]: 4.02%
inhibition [5]: 7.26%
inhibition [6]: 0.33%
inhibition [7]: 3.68%
inhibition [8]: -2.53%
inhibition [9]: 9.25%
inhibition [10]: 4.04%

CN1CCN(CCCNc2nc3ccc(Oc4ccc(NC(=O)Nc5cc(C(F)(F)F)ccc5F)cc4)cc3[nH]2)CC1
inhibition [1]: 34%
inhibition [2]: 1.65%
inhibition [3]: 10.6%
inhibition [4]: 4.05%
inhibition [5]: 17.4%
inhibition [6]: 1%
inhibition [7]: 5.01%
inhibition [8]: -2.82%
inhibition [9]: 20.8%
inhibition [10]: -1.66%

O=C1NC(=O)C(c2cccc(Cl)c2)=C1Nc1ccc(Cl)c(C(=O)O)c1
inhibition [1]: -0.54%
inhibition [2]: 0.88%
inhibition [3]: 1.89%
inhibition [4]: 1.02%
inhibition [5]: 2.72%
inhibition [6]: 2.81%
inhibition [7]: 2.53%
inhibition [8]: -0.74%
inhibition [9]: 9.31%
inhibition [10]: 2.92%

COc1cc(N2CCN(C(C)C)CC2)ccc1Nc1nc(Nc2ccc(F)cc2C(=O)NC[C@@H](O)CO)c2cc[nH]c2n1
inhibition [1]: 1.99%
inhibition [2]: 3.32%
inhibition [3]: 5.92%
inhibition [4]: 3.35%
inhibition [5]: 4.57%
inhibition [6]: -1.48%
inhibition [7]: -0.56%
inhibition [8]: -4.74%
inhibition [9]: 82%
inhibition [10]: -1.18%

O=C1Nc2ccccc2/C1=C/Nc1ccc(-n2cncn2)cc1
inhibition [1]: 44.2%
inhibition [2]: 11.7%
inhibition [3]: 56.5%
inhibition [4]: 12.5%
inhibition [5]: 58.4%
inhibition [6]: 3.04%
inhibition [7]: 5.07%
inhibition [8]: -4.51%
inhibition [9]: 47.9%
inhibition [10]: 4.13%
